Screening results (PubChem BioAssay)
HT1080-NT tox: kills 2HG-producing HT-1080-NT fibrosarcoma cells | HT-1080-NT fibrosarcoma viability, CellTiter-Glo ATP luminescence, 48 h | Potency, µM (top dose mostly 46.1 µM), usual class: cytotoxic | 360,000 compounds, 1.6% hits | AID 686970;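 also: NT is the 2HG producing partner of a matched IDH1 knockdown line; nearly all actives have a fitted effect of over 55% in size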
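A 48-hour cytotoxicity screen used HT-1080-NT cells plated 2 hours before compound delivery. ATP-based CellTiter-Glo luminescence measured viability, normalized to DMSO and no-cell controls.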
DT40 TDP1 CPT: DT40-hTDP1 cell growth loss with CPT | chicken DT40 Tdp1-/-;hTDP1 cells + 20 nM CPT, ATP luminescence, 48 h | Potency, µM (top dose mostly 46.2 µM), most hits filed as inhibitors | 420,000 compounds, 12% hits | AID 686979; also: nearly all actives have a fitted effect of over 55% in size
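Cell growth measured by CellTiter-Glo luminescence after a minimum 48 h, 37 C compound exposure with 20 nM CPT in Tdp1-knockout DT40 cells stably expressing hTDP1, seeded 400/well; qHTS titration format.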
DT40 TDP1 no CPT: qHTS for Inhibitors of human tyrosyl-DNA phosphodiesterase 1 (TDP1): qHTS in cells in absence of CPT; DT40 Tdp1-/- hTDP1 cells, no CPT, ATP luminescence, 48 h; Potency, µM (series often up to 46.2 µM), usual class: inhibitors; 420,000 compounds, 15% hits; AID 686978, 2013; also: nearly all actives have a fitted effect of over 55% in size
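Growth of hTDP1-complemented DT40 Tdp1-knockout cells is measured by ATP luminescence after at least 48 hr compound exposure at 37 °C, with DMSO substituting for the 20 nM CPT used in the parallel screen.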
IL1B secr inh: inhibitors of inflammasome signaling (IL-1 beta secretion) | activity change, % at 57.5 µM | 360,000 compounds, 4.7% hits | AID 743279 | THP-1 LPS/ATP IL-1B secretion, AlphaLISA, 16 h; hits give low values; in the data active = activity change below about -50%; inconclusive = mostly about -30% to -49%
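Secreted IL-1B measured by AlphaLISA bead assay after 16 h compound exposure of THP-1 cells; compounds (final up to 57.5 uM) added 1 h before LPS (250 ng/mL) and ATP (1.25 mM) stimulation; lower signal means less secretion.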
HT1080 IDH1KD tx: HT-1080 IDH1 knockdown cell toxicity (counter line). 360,000 compounds, 2% hits. Potency, µM (doses to about 46.1 µM), usual class: cytotoxic. HT-1080 IDH1 knockdown viability, ATP luminescence, 48 h
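% activity derives from luminescence (CellTiter-Glo), normalised to DMSO and no-cell wells. HT-1080-IDH1KD cells, 750/well, had 48 h compound exposure at 37 °C.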
ALOX12 inh: ALOX12 (human) lipoxygenase inhibition. Potency, µM (doses to about 108 µM), most hits filed as inhibitors. purified 12hLO, xylenol orange hydroperoxide absorbance. AID 1671190. 580,000 compounds, 1.1% hits. P18054
Target sequence (P18054 whole entry, looked up): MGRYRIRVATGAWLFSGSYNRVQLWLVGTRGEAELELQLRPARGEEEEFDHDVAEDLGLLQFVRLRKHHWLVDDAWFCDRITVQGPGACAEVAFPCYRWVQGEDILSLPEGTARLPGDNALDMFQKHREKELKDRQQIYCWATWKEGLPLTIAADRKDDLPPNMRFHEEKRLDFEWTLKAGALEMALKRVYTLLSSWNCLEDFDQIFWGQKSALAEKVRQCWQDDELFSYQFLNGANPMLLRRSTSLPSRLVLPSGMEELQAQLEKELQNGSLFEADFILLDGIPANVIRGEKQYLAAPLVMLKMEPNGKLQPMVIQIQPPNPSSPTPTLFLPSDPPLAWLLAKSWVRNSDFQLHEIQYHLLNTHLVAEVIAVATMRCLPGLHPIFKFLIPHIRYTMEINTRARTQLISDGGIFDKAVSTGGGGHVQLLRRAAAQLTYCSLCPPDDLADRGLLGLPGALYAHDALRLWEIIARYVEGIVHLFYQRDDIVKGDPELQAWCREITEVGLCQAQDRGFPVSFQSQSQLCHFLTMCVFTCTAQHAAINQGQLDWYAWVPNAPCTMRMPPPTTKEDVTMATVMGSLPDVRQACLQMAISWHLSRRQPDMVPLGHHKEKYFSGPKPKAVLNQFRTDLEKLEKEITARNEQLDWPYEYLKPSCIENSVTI
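Purified human 12hLO at 150 nM in 25 mM Hepes, 0.01% Triton X-100, pH 7.0, preincubated 15 min at room temperature with compound. Reaction started with 40 uM arachidonic acid, 30 min at room temperature. Hydroperoxide measured by Fe-xylenol orange, 573/405 nm absorbance ratio.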
Hits are given with their value; - = inactive; ? = inconclusive; . = no result given; ! = a repeat was not active; [ ] = another dose, or the depositor's remark. The sample as a whole holds a higher share of hits than the screen did. Unless noted, calls follow the shape of the dose curve; as a rule, active = well fitted curve in the direction sought with a large enough effect; inconclusive = small, poorly fitted or top-dose-only effect, or another doubt; inactive = no such curve, though single readings can be large; an effect the other way counts as inactive or inconclusive.

SMILES	HT1080-NT tox	DT40 TDP1 CPT	DT40 TDP1 no CPT	IL1B secr inh	HT1080 IDH1KD tx	ALOX12 inh
Cc1ccc(C)c(N2CCN(C(=O)c3cc4c(=O)oc5ccccc5c4s3)CC2)c1	.	-	-	.	.	-
CS(=O)(=O)c1ccc(C(=O)OCC(=O)N2CC(=O)Nc3ccccc32)cc1[N+](=O)[O-]	.	1.1µM	0.71µM	.	.	.
Cc1ccccc1NC(=O)c1cccc(N2C(=O)C3C4CC(C(Br)C4Br)C3C2=O)c1 (stereo not given)	-	-	-	-	-	-
CCCCC/C=C/C1=CC(=O)C[C@H](c2ccc(OC)c(OC)c2)C1	-	20.6µM	10.3µM	-	-	-
CCOCCOC(=O)c1[nH]c2c(c1C)C(=O)CC(c1cccs1)C2 (stereo not given)	0.461µM	1.03µM	0.82µM	-	0.461µM	-
OC[C@@H]1CN(Cc2ccc(Cl)cc2)C[C@H](n2cnc3c(NC4CCCC4)ncnc32)O1	-	21µM	?	-	-	-
O=C(Nc1c(-c2ccccc2)nc2sccn12)c1ccc(S(=O)(=O)N2CCOCC2)cc1	.	.	.	.	.	-
O=C(Nc1cccc(C(F)(F)F)c1)C1Cc2c(-c3ccco3)ccnc2O1 (stereo not given)	-	16µM	?	.	-	?
Cc1c(C(=O)NCc2ccccc2Cl)sc2ncnc(N(C)C3CCCCC3)c12	.	?	18µM	.	.	-
COC(=O)c1c(SCC(=O)Nc2ccccc2C(F)(F)F)[nH]c2ccc(Cl)cc2c1=O	.	21µM	29µM	.	.	?
CC(C)NC(=O)c1ccc(-n2c(-c3ccccc3)cc3c2CCCCC3)cc1	.	?	?	.	.	-
O=C(c1cccc(Cl)c1)N1CCC2(CC1)CC(O)CCO2 (stereo not given)	.	.	.	.	.	-
Cc1ccccc1-c1nccc(Nc2ccc(F)cc2)n1	.	?	?	.	.	-
COc1ccccc1C1CCCN1C(=O)c1oc2ccc(C)cc2c1C (stereo not given)	.	.	.	.	.	-
Cc1cc(C)n(-c2nc(Nc3ccccc3C)nc(-n3nc(C)cc3C)n2)n1	.	.	.	.	.	-
CCOC(=O)N(C)c1c(CC)nc2c(OCc3ccc(C(F)(F)F)cc3)cccn12	?	?	13µM	-	?	-
CCc1ccc(NC(=O)C(=O)NCCc2csc(-c3cccc(F)c3)n2)cc1	.	-	-	.	.	-
COc1ccc(NC2=NC(CC(=O)Nc3ccc4c(c3)OCCO4)C(=O)N2)cc1 (stereo not given)	.	.	.	.	.	-
Cc1ccc(-c2n[nH]c(=O)c3ccccc23)cc1N	-	?	-	-	?	-
O=C(Nc1ccc(F)cc1)Nc1ccc2c(c1)OCO2	-	9.2µM	?	-	-	-
CCNC(=S)N(CCc1c(C)[nH]c2ccccc12)Cc1cccnc1	-	?	?	-	-	-
C=CCn1c(SCCc2ccccc2)nc2c1c(=O)n(C)c(=O)n2C	.	.	.	.	.	-
CCN1/C(=C/C(C)=C/c2sc3ccccc3[n+]2CC)Sc2ccccc21	10µM	0.18µM	0.18µM	-97	1.5µM	35µM!
CCN(CC)S(=O)(=O)c1ccc(Cl)c(C(=O)NC2CCN(Cc3ccccc3)CC2)c1	-	16.4µM	13µM	-	-	-
Cc1[nH]n(-c2ccccc2)c(=O)c1N=Nc1cccc(Cl)c1	?	-	?	-	-	-
SMILES	HT1080-NT tox	DT40 TDP1 CPT	DT40 TDP1 no CPT	IL1B secr inh	HT1080 IDH1KD tx	ALOX12 inh
Cc1ccc(C(=O)N/N=C/c2ccc(Br)s2)cc1	.	.	.	.	.	-
COc1ccc(-c2cc3c4nnc(SCC(=O)Nc5cc(F)ccc5F)n4ccn3n2)cc1	.	.	.	.	.	-
CC(Cc1ccco1)NC(=O)c1cc2cc(S(=O)(=O)N(C)C)ccc2n1C (stereo not given)	.	.	.	.	.	-
COC(=O)c1cc(S(=O)(=O)N(C)CC(=O)N2CCN(c3ccc(Cl)cc3)CC2)cn1C	.	.	.	.	.	-
COc1ccc(NC(=O)CSc2nc3c(sc4ccccc43)c(=O)n2CCCN2CCCC2)cc1	?	20.6µM	?	-	?	.
O=C(Nc1ccc(S(=O)(=O)NCCc2ccccc2)cc1)c1ccco1	-	-	?	-	-	?
CCOc1ccc2[nH]c3c(NCC(C)C)ncnc3c2c1	-	?	25.9µM	?	-	.
CCc1ccccc1NC(=S)NCC1CCN(c2ccc(OC)cc2)C1 (stereo not given)	?	?	20.6µM	-	-	?
Nc1ccccc1SSc1ccccc1N	?	5.2µM	3.7µM	-97	23µM	?
O=C(Nc1cccc(S(=O)(=O)NC2=NCCCCC2)c1)c1cccnc1Cl	-	-	-	-	-	-
CC(=O)C1CCC2C3CCC4CC(=O)CCC4(C)C3C=CC12C (stereo not given)	-	-	15µM	-	-	-
CN(CCOc1ccc(Cl)cc1)Cc1nc(C2CC2)no1	.	.	.	.	.	-
COc1ccc2[nH]cc(CCNc3ccnc(-c4cccnc4)n3)c2c1	.	21µM	?	.	.	-
COc1ccc(NC(=O)[C@@H]2CCCN2C(=O)[C@@H]2Cc3ccccc3CN2C(=O)OC(C)(C)C)cc1	-	-	23µM	-	?	-
COc1ccc(-c2cc(C(=O)N3CCN(c4ccccc4)CC3)no2)cc1	-	18µM!	21µM!	-53	?	-
CCOc1ccccc1CNCc1c(C(=O)O)n(Cc2ccc(F)cc2)c2cc(C)ccc12	.	13µM	5.8µM	.	.	-
CN(C(=O)c1ccc(C(F)(F)F)cc1)C1CCc2ccccc21 (stereo not given)	.	.	.	.	.	-
CC(=O)Nc1ccc(Nc2nc3ccccc3nc2NS(=O)(=O)c2ccc(Cl)c([N+](=O)[O-])c2)cc1	-	7.3µM	5.8µM	-108	-	?
CC(=O)N1c2ccccc2NC2=C(C(=O)CCC2)C1c1ccccc1 (stereo not given)	.	.	.	.	.	-
CCCNC(=O)c1cc(Cl)c(NC(=O)C2=C(C)OCCS2)cc1OC	-	?	?	-53	-	-
Cc1c(CCOC(=O)CC23CC4CC(CC(C4)C2)C3)sc[n+]1Cc1ccccc1	?	2.1µM	1.8µM	?	?	-
CCc1ccc(-c2cc(C)no2)cc1S(=O)(=O)NCc1ccc(OC)cc1	.	0.92µM	1µM	.	.	?
CC(C)c1ccc(SC(C(=O)O)c2ccccc2)cc1 (stereo not given)	.	.	.	.	.	-
O=C(c1ccc2c(c1)N(Cc1ccc(F)cc1)C(=O)c1ccccc1S2(=O)=O)N1CCCCC1	.	?	?	.	.	-
